# In PubChem BioAssay AID651965 (National Center for Advancing Translational Sciences (NCATS), 2013):
# The whole screen tested about 340,000 compounds, of which about 6,400 (1.9%) were called active. Where a call stands in place of a potency, no number is given. Roughly 4% stayed inconclusive and do not appear here. The call rests on the fitted dose curve; in most records, active means well fitted falling curve with a large enough effect; inconclusive means small, poorly fitted or top-dose-only effect; inactive means no such curve, though single readings can be large or run the other way. Only a selection was taken, and actives are over-represented in it overall.
# Target: ATP-dependent Clp protease proteolytic subunit (Bacillus subtilis (strain 168)) (UniProt P80244)
# Sequence (P80244 whole entry, looked up): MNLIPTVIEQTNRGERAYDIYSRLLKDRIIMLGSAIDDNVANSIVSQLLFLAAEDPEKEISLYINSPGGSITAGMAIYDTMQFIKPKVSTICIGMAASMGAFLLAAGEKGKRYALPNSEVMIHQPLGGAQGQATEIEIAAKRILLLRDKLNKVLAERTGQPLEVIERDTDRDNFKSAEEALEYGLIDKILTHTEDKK
# Experiment: qHTS Assay for Activators of ClpP; further: the source files actives as falling curves though it sought activators and does not explain the sign; nearly all actives have a fitted effect of over 65% in size
# Conditions: purified B. subtilis ClpP, FRET peptide cleavage, 20 min; series mostly up to 57.5 µM
# Method in brief: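 FRET quenching reversal measured ClpP activation: 10 microg/mL B. subtilis ClpP at pH 8 with the FRET-FV decapeptide, read at 430 nm after 320 nm excitation. The 20-min minus 0-min signal was scaled between DMSO/no-enzyme wells and ADEP (5.8 microM final).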
# Potency means the concentration at half of the fitted maximal effect.
row,SMILES,Potency
1,O=C(NCc1ccccc1)c1ccc2c(c1)nc1n2CCCCC1,inactive
2,CCC(c1nc2ccccc2[nH]1)n1c(=O)c(-c2cccs2)nc2ccccc21 (configuration not stated),inactive
3,O=C(COc1coc(CN2CCN(c3ccccc3)CC2)cc1=O)Nc1ccccc1F,inactive
4,Cc1cc2nc(-c3ccc(F)cc3)c(Cc3ccsc3)n2c(C)c1Br,inactive
5,CN1CCN(C(=O)c2ccc(-c3cc4nc(NCc5cccnc5)n(C)c(=O)c4s3)cc2)CC1,inactive
6,O=C(Cc1c(O)c2ccccc2[nH]c1=O)NCc1ccccc1,20 µM (active)
7,O=C(NCc1ccc(F)cc1)c1ccc(Cn2c(SCc3ccc(F)cc3)nc3cccnc32)cc1,28.2 µM (active)
8,O=C(Cn1c(-c2cccs2)cc2ccccc21)NCCc1ccc(Cl)cc1,20 µM (active)
9,CC(C)(C)C(=O)c1c(N)[nH]c(C(=O)c2ccccc2)c1-c1ccc(F)cc1,inactive
10,CCC(=O)N(CCc1ccccc1)Cc1cc2cc(C)ccc2[nH]c1=O,inactive
11,N=c1oc2ccccc2cc1C(=O)NCc1ccccc1,inactive
12,CC(=O)NC(c1ccccc1)c1nc(-c2ccccc2C)cs1 (configuration not stated),inactive
13,COc1ccc2c(CN3CCN(S(=O)(=O)c4cccs4)CC3)cc(=O)oc2c1,inactive
14,COc1cccc(OCc2cc(/C=N/NC(=O)c3nc(Cl)c(Cl)c(N)c3Cl)ccc2OC)c1,inactive
15,CCOC(=O)[C@]12CCCC=C1N(Cc1ccc(Cl)cc1Cl)C(=O)[C@H](CC(=O)N1CCCCC1)C2,inactive
16,Nc1nonc1C(=O)NCCc1ccccc1,inactive
17,CC(=O)Nc1cc(C(=O)NCc2ccc(F)cc2)ccc1Sc1ccc(F)cc1,inactive
18,O=C(Nc1ccc2nc(SCC(=O)N3CCCc4ccccc43)sc2c1)c1ccc(Cl)cc1,10 µM (active)
19,CC(O)(c1cccc(F)c1)c1nc(-c2ccc3c(c2)OCO3)cs1 (configuration not stated),inactive
20,S=c1[nH]c(=S)c2n[nH]nc2[nH]1,inactive
21,Nc1nc(N)c(N=O)c(N)n1,inactive
22,CC1(C(=O)NCc2cccc3ccccc23)CCN1Cc1ccc(-c2ccccc2)o1 (configuration not stated),inactive
23,COc1ccc(-c2nc(=N)sn2-c2ccccc2)cc1,inactive
24,COc1cc2ccc(C(C)=O)c(O)c2cc1OC,inactive
25,COc1cc(C(O)c2nc(-c3cccc(C(=O)O)c3)cs2)ccc1F (configuration not stated),inactive
26,COC(=O)[C@@]12C[C@@H](CC(=O)N3CCC(c4ccccc4)CC3)C(=O)N(Cc3ccccc3)C1=CCC(C)(C)C2,inactive

row,SMILES,Potency
1,C[C@@H]1CN([C@@H](C)CO)C(=O)c2cc(Br)cnc2O[C@H]1CN(C)Cc1ccc(-c2ccccc2)cc1,inactive
2,CCCNC(=O)C1(C)CCN(C(=O)c2cc(F)ccc2C)C1 (configuration not stated),inactive
3,CCN1C(=O)[C@H]2[C@@H](c3ccccc3)N[C@]3(CCCN(Cc4ccc(C)cc4)C3=O)[C@H]2C1=O,inactive
4,CN(C)c1ccc(CSc2ccccc2)cc1,12.6 µM (active)
5,COC(=O)[C@@]12C[C@@H](CC(=O)NCCCCc3ccccc3)C(=O)N(Cc3ccccc3)C1=CCC(C)(C)C2,inactive
6,COc1cccc(NC(=O)CN2CCN(CC(=O)Nc3ccccc3Cl)CC2)c1,inactive
7,C=CCNC(=O)CSc1nc2sc(C)c(C)c2c(=O)[nH]1,inactive
8,CO[C@H]1O[C@@H]2O[C@@]3(C)CC[C@@H]4[C@@H](C)CC[C@@H]([C@H]1C)[C@@]24OO3,inactive
9,NS(=O)(=O)c1ccc(CCNC(=O)c2ccc(Cl)c(S(=O)(=O)N3CCCCCC3)c2)cc1,inactive
10,COc1cccc(-c2nnc(SCC(=O)N3CCC(C)CC3)o2)c1,inactive
11,CCOC(=O)COc1cc(OCC(=O)OCC)c2c(=O)cc(-c3ccccc3)oc2c1,28.2 µM (active)
12,O=C(NCCN1CCOCC1)c1cc(-c2cccs2)nc2ccccc12,28.2 µM (active)
13,CC(C)C[C@H]1CNC(=S)N1C[C@H]1CCCN1C[C@H](Cc1ccc(O)cc1)N1C[C@H](Cc2ccc(O)cc2)N(CC2CCCCC2)C1=S,inactive
14,Cc1ccc(-c2cn3c(n2)sc2cc(C(=O)NCCCc4ccccc4)ccc23)cc1,15.8 µM (active)
15,CCCOc1ccc(F)cc1-c1cc(C(=O)Nc2ccc(F)cc2)[nH]n1,inactive
16,CN(C)CCCNC(=O)c1ccc2[nH]c3ccccc3c2c1,12.6 µM (active)
17,COc1cc(OC)c(OC)cc1/C=C1\C=Cc2ccccc21,inactive
18,CCn1cc(/C=C(\NC(=O)c2ccc(C)cc2)C(=O)NCCN2CCOCC2)c2ccccc21,inactive
19,COc1ccccc1CC(=O)Nc1ccc([N+](=O)[O-])cc1OC,7.08 µM (active)
20,O=C(Cn1nc(C(F)(F)F)c2c1CCCC2)Nc1ccc(Cl)cc1,inactive
21,CC1(C(=O)Nc2ccccc2Br)CCN1C(=O)CC1CC1 (configuration not stated),inactive
22,O=[N+]([O-])c1ccc(/C=C/c2ccc3cccnc3c2)cc1,inactive
23,CC1=C(C(=O)Nc2cccc(C(=O)NCC(C)c3ccccc3)c2)SCCO1 (configuration not stated),inactive
24,CC(=O)Oc1ccc(Cn2c(C)c(C(=O)NCc3ccc(C#N)cc3)sc2=O)cc1,inactive
25,CN(O)C(=S)c1ccccc1,11.2 µM (active)
26,Cc1ccc(-c2cnc(NCc3ccc(C(C)C)cc3)n2C)cc1,28.2 µM (active)

row,SMILES,Potency
1,COc1ccc(-c2cn[nH]c2-c2ccc(OC)cc2)cc1,inactive
2,CC(C)C1C(=O)N(Cc2cn(CCC3OCCO3)nn2)CCS(=O)(=O)N1Cc1ccc(-c2ccccc2C(F)(F)F)cc1 (configuration not stated),inactive
3,CCOC(=O)[C@]12CCC=C1N(Cc1ccco1)C(=O)[C@H](CC(=O)N1CCSCC1)C2,inactive
4,CC(C)(C)C1CCc2c(sc3nc(SCC(N)=O)nc(N)c23)C1 (configuration not stated),inactive
5,CCOC1=C2[C@@H](CN(S(=O)(=O)c3ccc(C)cc3)[C@H]2c2ccccc2F)[C@H]2C(=O)N(Cc3ccccc3)C(=O)[C@H]2C1,inactive
6,COc1cc(C(O)c2nc(-c3cnn(C)c3)cs2)ccc1F (configuration not stated),inactive
7,COc1ccc(NC(=O)CN(C)C(=O)c2cc(-c3ccc(C)o3)nc3ccccc23)cc1,25.1 µM (active)
8,CN(C)CCCOc1ccc(-c2ccc3nccn3c2)cn1,inactive
9,CC1(c2cccc([N+](=O)[O-])c2)CC(C)(C)N(C(=O)c2ccccc2)c2ccccc21 (configuration not stated),inactive
10,CCOCCCNC(=O)c1cc2c(=O)n3ccccc3nc2s1,inactive
11,CCn1c(=O)c2cc(C(=O)Nc3cccc(C(C)=O)c3)sc2c2ccccc21,inactive
12,COc1ccc(CNc2nc(-c3ccc(Cl)cc3)cc(C(F)(F)F)n2)cc1,inactive
13,CN(CCc1ccccn1)S(=O)(=O)c1ccc2c3c(cccc13)C(=O)N2,25.1 µM (active)
14,CC1(C(=O)Nc2ccc3c(c2)OCCO3)CCN1C(=O)Cc1cc(F)ccc1F (configuration not stated),inactive
15,CC(C)(C)C1CCC(NC(=O)c2cnn3c2NC(=C2CC2)C=C3C(F)F)CC1 (configuration not stated),inactive
16,CCc1ccc(C(=O)COC(=O)c2ccco2)cc1,inactive
17,Cc1cc2nn(-c3ccc(Cl)cc3)nc2cc1NC(=O)C(C)C,inactive
18,CN1CCN(c2oc(-c3ccc(COc4ccc(Cl)cc4)o3)nc2C#N)CC1,35.5 µM (active)
19,CCCCC[C@H](C)N1C[C@@H](COCc2ccccc2)Oc2cc(N3CCC[C@@H]3CO)ccc2S1(=O)=O,inactive
20,Cc1nc2ccc(NC(=O)C3CCCCC3)cc2s1,inactive
21,O=C1COc2ccc(-c3csc(-c4ccc(Cl)cc4)n3)cc2N1,inactive
22,COc1ccc(NC(=O)c2ccco2)cc1NC(=O)COc1ccc(C)c(C)c1,inactive
23,CC1(C)CC(=O)C2=C(C1)Nc1cc(C(=O)c3ccccc3)ccc1NC2c1ccccn1 (configuration not stated),inactive
24,COc1c(C)cc(C(O)c2ncc(-c3cccc(C(F)(F)F)c3)[nH]2)cc1C (configuration not stated),inactive
25,CCc1ccc([C@@H]2CC(=O)[C@@H]3CN(S(=O)(=O)c4ccc(C)cc4)[C@H](c4ccc(Cl)cc4)C[C@@H]3N2S(=O)(=O)c2ccc(C)cc2)cc1,inactive
26,COCCCNC(=S)N1CCN(c2nc(-c3cccc(OC)c3)cs2)CC1,inactive

row,SMILES,Potency
1,Cc1nc2c(OCC(=O)C(C)(C)C)cccn2c1N(C)Cc1cccs1,inactive
2,O=C(Nc1ccc(F)cc1)C(CCc1ccccc1)N1CCN(CC(=O)N2CCCC2)CC1 (configuration not stated),inactive
3,Cc1ccc(-c2nc3ccccn3c2Nc2ccc(F)cc2)o1,inactive
4,CN(C)c1ccc(/C=N\Nc2ccc([N+](=O)[O-])cc2[N+](=O)[O-])cc1Cl,inactive
5,COc1ccc(C(=O)OCC(=O)Nc2ccc3[nH]c(=O)[nH]c3c2)c(OC)c1OC,inactive
6,c1ccc(-n2nc3ccccc3n2)cc1,25.1 µM (active)
7,O=C(Cn1c(=O)n(-c2ccc(F)cc2)c(=O)c2sc3ccccc3c21)NC1CCCC1,inactive
8,CC(C)NC(=O)c1nn(-c2ccccc2F)nc1CO,inactive
9,CCOc1ccc(CCN2C(=O)C(=O)N([C@@H](CC(C)C)CN3CCC[C@H]3CN3C(=O)C(=O)NC[C@@H]3Cc3ccccc3)C[C@@H]2CC(C)C)cc1,inactive
10,CC(=O)NC(c1cccc(F)c1)c1nc(-c2cccc(F)c2)cs1 (configuration not stated),inactive
11,CCc1cc(C(N)=O)c(NC(=O)c2ccc(OC)cc2)s1,inactive
12,N#Cc1c(N)n(CCOC(=O)c2ccc(Cl)cc2)c2nc3ccccc3nc12,28.2 µM (active)
13,O=C(Nc1cccc2cccnc12)c1ccc2sc([C@H]3C[C@H](O)[C@@H](CO)O3)nc2c1,inactive
14,COc1ccc(Cl)cc1-c1cc(C(=O)Nc2cc(OC)c(OC)c(OC)c2)[nH]n1,inactive
15,Cc1cc(=O)oc2cc(NC(=O)C3CC(=O)N(Cc4ccccc4)C3)ccc12 (configuration not stated),inactive
16,CCN(CC)c1ncnc2c1ncn2[C@H]1CN(Cc2cccs2)C[C@@H](CO)O1,inactive
17,Cc1nnc(SCC(=O)NCCOc2ccc(Cl)cc2)n1-c1ccccc1,inactive
18,COCCn1c(C)cc(C(=O)COC(=O)CNC(=O)c2ccco2)c1C,inactive
19,Cc1nn(-c2nc(-c3ccccc3)cc(C(F)(F)F)n2)c(C)c1Cl,inactive
20,Cc1ccc(S(=O)(=O)NNC(=O)Nc2cccc3ccccc23)cc1,14.1 µM (active)
21,COC(=O)c1cc(OC)c(OC)cc1NC(=O)C1CCCO1 (configuration not stated),20 µM (active)
22,O=C(Nc1nnc([C@H]2C[C@H](O)[C@@H](CO)O2)s1)c1cccc(Cl)c1,inactive
23,COc1ccc(Cn2c(=O)[nH]c3cc(C(=O)N4CCN(C(=O)c5ccco5)CC4)ccc3c2=O)cc1,inactive
24,COc1cccc(C(=O)Nc2ccc(NC(=O)c3ccco3)cn2)c1,14.1 µM (active)
